Sampled rows, rich in hits. Any-hit rate of the full collection: about 10%.
HP1b chromo inh = blocks HP1-beta chromodomain binding to methylated histone tails. AID 540317. 0.56% of 390,000 active. Potency, µM (top dose mostly 114 µM), without a hit: at the highest dose activity change, negative = inhibition, most hits filed as inhibitors. AlphaScreen HP1-beta / biotin-H3K9me3 peptide binding; also: potency is read from the fitted curve at half-maximal effect; nearly all actives have a fitted effect of over 70% in size
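AlphaScreen: HP1-beta (50 nM) preformed 30 min with biotin-H3(1-18)K9me3 peptide (50 nM) in PBS pH 7.4, 0.01% Tween-20. Compound added for 30 min at RT, then streptavidin donor/nickel chelate acceptor beads (10 ug/mL) for 30 min.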
CtBP-E1A blk = inhibitors of CtBP/E1A interaction; 0.49% of 340,000 active; AlphaScreen GST-E1A/His-CtBP binding, 1536-well; stronger effect = lower value; activity change, % (no concentration beside the values); AID 651724; in the data active = activity change below about -65%; inconclusive = mostly about -30% to -63%; also: % is scaled to controls: 0 for no effect and ±100 for the full control effect
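Steps: dispense buffer (Tris pH 8.0, NaCl 300 mM, TCEP 1 mM, BSA, Tween 20); add 5X protein mix (GST-E1A, His-CtBP, 125 nM each); pin 23 nL compound; 2 h at 37 °C, dark; add 5X beads (50 ug/mL); 1 h; read.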
Six1-Eya2 inh = blocks human Six1 binding to Eya2; AID 651725; 0.56% of 360,000 active; Q15475+O00167; activity change, % (test concentration not listed); AlphaScreen GST-Six1/His-Eya2 binding, biochemical; stronger effect = lower value; in the data active = activity change below about -65%; inconclusive = mostly about -30% to -63%; also: % is scaled to controls: 0 for no effect and ±100 for the full control effect
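AlphaScreen with GST-Six1 and His-Eya2 (5X mix: 250 nM and 500 nM), glutathione donor and nickel acceptor beads; buffer 50 mM Tris pH 8.0, 300 mM NaCl, 1 mM TCEP; 1 h at 37 C in the dark.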
JMJD2A Tudor = inhibitors of human JMJD2A Tudor domain; O75164; AlphaScreen JMJD2A-Tudor / H3K4me3 peptide binding; Potency, µM (series often up to 114 µM), without a hit: top-dose activity change, negative = inhibition, most hits filed as inhibitors; 4.4% of 390,000 active; AID 504339; also: potency is read from the fitted curve at half-maximal effect; % is scaled to controls: 0 for no effect and ±100 for the full control effect; nearly all actives have a fitted effect of over 50% in size
Target sequence (O75164 whole entry, looked up, the tested form may be a part): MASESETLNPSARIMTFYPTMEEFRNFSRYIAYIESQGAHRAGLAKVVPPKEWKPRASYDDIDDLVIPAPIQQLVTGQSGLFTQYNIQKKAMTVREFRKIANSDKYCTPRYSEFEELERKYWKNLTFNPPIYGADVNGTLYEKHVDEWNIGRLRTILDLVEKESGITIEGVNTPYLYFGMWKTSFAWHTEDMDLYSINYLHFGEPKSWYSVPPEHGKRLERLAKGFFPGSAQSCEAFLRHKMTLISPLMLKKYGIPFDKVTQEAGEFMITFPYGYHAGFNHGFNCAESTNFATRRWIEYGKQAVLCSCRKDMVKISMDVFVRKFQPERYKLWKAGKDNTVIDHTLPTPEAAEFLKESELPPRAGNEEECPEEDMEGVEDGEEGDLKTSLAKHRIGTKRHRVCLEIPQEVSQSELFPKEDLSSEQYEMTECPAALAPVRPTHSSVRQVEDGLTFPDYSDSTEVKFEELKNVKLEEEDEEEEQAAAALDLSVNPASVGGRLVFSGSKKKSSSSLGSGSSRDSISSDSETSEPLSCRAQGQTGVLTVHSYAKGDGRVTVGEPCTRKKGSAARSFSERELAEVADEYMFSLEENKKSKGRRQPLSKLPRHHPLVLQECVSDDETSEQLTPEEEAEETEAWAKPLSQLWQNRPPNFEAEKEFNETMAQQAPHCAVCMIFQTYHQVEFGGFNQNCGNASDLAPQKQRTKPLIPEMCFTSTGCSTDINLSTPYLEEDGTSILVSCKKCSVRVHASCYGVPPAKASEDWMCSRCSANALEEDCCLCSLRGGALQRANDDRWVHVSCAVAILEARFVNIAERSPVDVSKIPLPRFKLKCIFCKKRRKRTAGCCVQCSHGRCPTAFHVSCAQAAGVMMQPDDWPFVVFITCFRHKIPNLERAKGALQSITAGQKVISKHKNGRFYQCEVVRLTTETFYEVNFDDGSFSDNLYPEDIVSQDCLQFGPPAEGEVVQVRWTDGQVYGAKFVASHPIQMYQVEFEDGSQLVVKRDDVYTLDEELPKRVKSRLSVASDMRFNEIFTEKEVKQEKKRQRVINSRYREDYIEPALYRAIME
G9a inh = G9a (human) methyltransferase inhibition. Q96KQ7. G9a H3K9 monomethylation, AlphaScreen, 2 h. Potency, µM (doses to about 102 µM), for inactives: at the highest dose activity, negative = inhibition, most hits filed as inhibitors. 8.8% of 350,000 active; also: potency is read from the fitted curve at half-maximal effect; % is scaled to controls: 0 for no effect and ±100 for the full control effect; nearly all actives have a fitted effect of over 75% in size
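Readings reflect AlphaScreen signal from monomethyl-H3K9 antibody detection. HMT at 20 nM; substrate b-H3K9 500 nM; cofactor SAM 20 uM; 2 h RT reaction; compounds tested as titrations in qHTS with 15 min preincubation.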
BAZ2B block = blocks human BAZ2B; AlphaScreen BAZ2B-H3K14Ac peptide displacement; Potency, µM (highest dose often 114 µM), for the others: at the top dose activity change, negative = inhibition, actives largely listed as inhibitors; 4.4% of 360,000 active; AID 504333; also: potency is read from the fitted curve at half-maximal effect; % is scaled to controls: 0 for no effect and ±100 for the full control effect; nearly all actives have a fitted effect of over 60% in size
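BAZ2B 50 nM plus b-H3(5-23)K14Ac 50 nM, PBS pH 7.4/0.01% Tween-20, 30 min RT; compound added (max 110 uM), 30 min RT; streptavidin donor/Ni-chelate acceptor beads 10 ug/mL final, 20 min dark; AlphaScreen read.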
* hit, by the source's call; ? = inconclusive; / = not tested or not shown; [ ] = remark or other dose. Unless noted, calls follow the shape of the dose curve; as a rule, active = well fitted inhibition curve with a large enough effect; inconclusive = small, poorly fitted or top-dose-only effect; inactive = no such curve, though single readings can be large or run the other way.

SMILES	HP1b chromo inh	CtBP-E1A blk	Six1-Eya2 inh	JMJD2A Tudor	G9a inh	BAZ2B block
CCN(c1ccccc1)S(=O)(=O)c1ccc(NC(=O)c2nc(S(C)(=O)=O)ncc2Cl)cc1	4%	6	2	?	32µM*	-33%
Cc1c2cnn(-c3ccccc3)c(=O)c2c(C)n1CCCC(=O)Nc1cccc(F)c1	2%	/	/	-30%	-23%[59 µM]	-34%
COc1ccc(CN2CCN(c3ccccn3)CC2)c(OC)c1	?	-1	-4	1.6µM*	?	79µM*
COc1ccc(C(=O)N2CCC3(CCCN(C(=O)Nc4cccc(C#N)c4)C3)CC2)cc1	/	/	/	/	-1%[12.7 µM]	/
COc1ccccc1NC(=O)CCS(=O)(=O)c1ccccc1	44%	6	3	-1%	-8%	-15%
O=C(O)[C@H](Cc1ccccc1)NC(=O)N1CCC(Cc2ccccc2)CC1	1%[57 µM]	/	4	-3%	14µM*	-15%
CC(=O)c1ccc(N2CCN(c3ccccc3O)CC2)c([N+](=O)[O-])c1	?	-10	-18	?	45µM*	?
COc1ccc(OC)c(S(=O)(=O)N2CCN(Cc3nc4ccc(C)cc4o3)CC2)c1	2%	/	/	-14%	1%[59 µM]	-19%
O=C(Cn1c(-c2ccccc2)noc1=O)Nc1ccc(N2CCCCCC2)cc1	?	?	?	22µM*	?	22µM*
Cc1cc(C)n(CC(O)Cn2c3ccc(Br)cc3c3cc(Br)ccc32)c(=O)n1 (stereo unspecified)	?	-13	-20	-35%	79µM*	-2%
CCCCn1c(CCn2nc(C)c(Br)c2C)n[nH]c1=S	6%	4	1	28µM*	?	-3%
Cc1ccc(S(=O)(=O)CC(c2ccccc2)N2CCCCC2)cc1 (stereo unspecified)	36%	-9	3	-7%	50µM*	-13%
Cc1c(NC(=O)c2nc3ccccc3nc2N2CCCCC2)cccc1[N+](=O)[O-]	-12%	/	/	?	-51%[59 µM]	?
O=C(OC1CCCCC1)c1ccc2c(c1)C1C=CCC1C(C(=O)O)N2 (stereo unspecified)	/	/	/	/	?	7.1µM*
COc1ccc(C(=O)c2cn(CC(=O)Nc3cc(OC)cc(OC)c3)c3ccc(OC)cc3c2=O)cc1	45%	/	/	-20%	?	2%
Cc1ccc(NC(=O)CSc2nnc(-c3ccccc3Br)o2)cc1C	15%	4	4	-17%	10µM*	-5%
Oc1ccccc1Nc1nc(NCc2ccccc2)c2ccccc2n1	-34%	0	-8	?	/	25µM*
CCOc1ccc2nc(N3CCCC(C(=O)Nc4ccc(OC)cc4)C3)sc2c1 (stereo unspecified)	44%	/	/	8%	6%[59 µM]	6%
O=C(OCC#CCSc1nnc(-c2cccc(F)c2)o1)c1ccc(F)cc1	/	/	/	59%	/	/
Cc1c(CCC(=O)N[C@@H](C)C(=O)O)c(=O)oc2cc3occ(-c4ccccc4)c3cc12	2%	-77*	?	-22%	44%	-9%
CCN(CC)c1ccc(Nc2nc(N3CCOCC3)c3ccccc3n2)cc1	-88%	-78*	-81*	18µM*	2.2µM*	18µM*
Cc1cccc(C(=O)NC(=S)NNC(=O)c2ccccc2Cl)c1	-16%	-3	-9	-28%	7.9µM*	-5%
CCOC(=O)/C=C/C(=O)N1CCN(C(=O)/C=C/C(=O)OCC)CC1	42%	4	10	-3%	56µM*	-8%
c1ccc2c(NC3CCNCC3)nc(-c3ccoc3)nc2c1	/	/	/	/	15%[0.501 µM]	/
COc1ccccc1-n1c(CNC(=O)c2ccco2)nnc1SCC(=O)Nc1nccs1	32%	0	5	-8%	-17%	-6%

Compound activity: PubChem, National Center for Advancing Translational Sciences (NCATS)
